# According to ChEMBL document CHEMBL5606460, “ASAP - DENV-2 NS2B-NS3 protease fluorescence single point” (2024):
# The campaign covered roughly 2,000 compounds. About 110 (5.5%) showed an effect of 50% or more. The entries come from a sample that favours strong results as a whole.
# Molecular target: Genome polyprotein (dengue virus type 2) (UniProt P29990)
# [1] = Thailand/16681/1984, Concentration 25.0 uM, Number of replicates 1.0
smiles,measurement,setting,value
Cc1cc(CO)c2cccc(Cc3cccc(C(=O)Nc4ccc(C(=O)O)o4)c3)c2n1,inhibition,"Thailand/16681/1984, Concentration 49.95 uM, Number of replicates 2.0, Standard deviation 0.4498774840540114 %",35.3%
same,inhibition,"Thailand/16681/1984, Concentration 99.9 uM, Number of replicates 2.0, Standard deviation 0.6611646932609445 %",80.5%
Cc1cc(CO)c2cccc(CC(=O)NC[C@H](C)O)c2n1,inhibition,"Thailand/16681/1984, Concentration 99.9 uM, Number of replicates 2.0, Standard deviation 0.37872079112567497 %",-9.3%
Cc1cc(CO)c2cccc(Nc3ccc(C(=O)O)o3)c2n1,inhibition,"Thailand/16681/1984, Concentration 49.95 uM, Number of replicates 2.0, Standard deviation 2.0261345521834873 %",10.8%
same,inhibition,"Thailand/16681/1984, Concentration 99.9 uM, Number of replicates 2.0, Standard deviation 1.7612979174821286 %",14%
Cc1cc(CO)c2cccc(Cc3cccc(C(=O)N[C@@H](C)C(N)=O)c3)c2n1,inhibition,"Thailand/16681/1984, Concentration 49.95 uM, Number of replicates 2.0, Standard deviation 0.7962665847500093 %",6.57%
same,inhibition,"Thailand/16681/1984, Concentration 99.9 uM, Number of replicates 2.0, Standard deviation 0.21200201975767785 %",24.1%
Cc1cc(CO)c2cccc(CC(=O)Nc3ccc(C(=O)O)o3)c2n1,inhibition,"Thailand/16681/1984, Concentration 49.95 uM, Number of replicates 2.0, Standard deviation 0.6719381020899052 %",88.9%
same,inhibition,"Thailand/16681/1984, Concentration 99.9 uM, Number of replicates 2.0, Standard deviation 0.0646782165500299 %",94%
Cc1cc(CO)c2cccc(Cc3ccccc3C(=O)Nc3ccc(C(=O)O)o3)c2n1,inhibition,"Thailand/16681/1984, Concentration 49.95 uM, Number of replicates 2.0, Standard deviation 1.5990008562851066 %",16.8%
same,inhibition,"Thailand/16681/1984, Concentration 99.9 uM, Number of replicates 2.0, Standard deviation 2.1056511568076566 %",34.4%
O=Cc1ccc(N2CCC(C(=O)Nc3ccccc3Oc3ccccc3)CC2)cc1,inhibition,[1],14.2%
c1ccc2c([C@H]3CCN(Cc4ccon4)C3)c[nH]c2c1,inhibition,"Thailand/16681/1984, Concentration 49.5 uM, Number of replicates 2.0, Standard deviation 1.9476178393933903 %",-2.85%
same,inhibition,"Thailand/16681/1984, Concentration 99.01 uM, Number of replicates 2.0, Standard deviation 2.5164078728535832 %",-2.25%
same,inhibition,"Thailand/16681/1984, Concentration 198.0 uM, Number of replicates 2.0, Standard deviation 2.4110409873352823 %",-1.68%
O=Cc1ccc(N2CCC(C(=O)N3CCN(CCOc4ccccc4)CC3)CC2)cc1,inhibition,[1],11.7%
CC(C)Nc1nc2ccc(C(=O)NCc3cnn(C)c3)cc2[nH]1,inhibition,"Thailand/16681/1984, Concentration 49.5 uM, Number of replicates 2.0, Standard deviation 2.4534347281334856 %",-3.32%
same,inhibition,"Thailand/16681/1984, Concentration 99.01 uM, Number of replicates 2.0, Standard deviation 2.252490861313308 %",-2.73%
same,inhibition,"Thailand/16681/1984, Concentration 198.0 uM, Number of replicates 2.0, Standard deviation 1.9859869815785558 %",-2.52%
N#Cc1ccc(C[C@H](NC(=O)c2ccccc2)C(=O)NCCCCNC(=N)N)cc1,inhibition,"Thailand/16681/1984, Concentration 49.5 uM, Number of replicates 2.0, Standard deviation 0.6326801671633419 %",-5.12%
same,inhibition,"Thailand/16681/1984, Concentration 99.01 uM, Number of replicates 2.0, Standard deviation 1.2914777248245206 %",-4.14%
same,inhibition,"Thailand/16681/1984, Concentration 198.0 uM, Number of replicates 2.0, Standard deviation 0.45252363179091937 %",-1.98%
NCc1ccc(C[C@H](NC(=O)c2ccccc2)C(=O)Nc2cccc(C(N)=O)c2)cc1,inhibition,"Thailand/16681/1984, Concentration 49.5 uM, Number of replicates 2.0, Standard deviation 0.2094720287352659 %",-3.21%
same,inhibition,"Thailand/16681/1984, Concentration 99.01 uM, Number of replicates 2.0, Standard deviation 1.2712236353041253 %",-1.98%
same,inhibition,"Thailand/16681/1984, Concentration 198.0 uM, Number of replicates 2.0, Standard deviation 0.9103772804850719 %",-0.193%
N=C(N)NCCC[C@H](NC(=O)[C@H](Cc1ccc(CN)cc1)NC(=O)c1ccccc1)B(O)O,inhibition,"Thailand/16681/1984, Concentration 25.0 uM, Number of replicates 3.0, Standard deviation 0.03506963405710981 %",99.2%
same,inhibition,"Thailand/16681/1984, Concentration 49.5 uM, Number of replicates 2.0, Standard deviation 0.000841588271065532 %",99.2%
same,inhibition,"Thailand/16681/1984, Concentration 49.5 uM, Number of replicates 2.0, Standard deviation 0.023586050776272474 %",99.1%
same,inhibition,"Thailand/16681/1984, Concentration 49.5 uM, Number of replicates 2.0, Standard deviation 0.03248746518177329 %",99.4%
same,inhibition,"Thailand/16681/1984, Concentration 49.5 uM, Number of replicates 2.0, Standard deviation 0.05596562002585788 %",99.3%
same,inhibition,"Thailand/16681/1984, Concentration 49.5 uM, Number of replicates 2.0, Standard deviation 0.06712205941408557 %",99.5%
same,inhibition,"Thailand/16681/1984, Concentration 49.5 uM, Number of replicates 2.0, Standard deviation 0.09040060678362256 %",99.2%
same,inhibition,"Thailand/16681/1984, Concentration 49.5 uM, Number of replicates 2.0, Standard deviation 0.09520737056259301 %",99.3%
same,inhibition,"Thailand/16681/1984, Concentration 49.95 uM, Number of replicates 2.0, Standard deviation 0.47465039008435067 %",97.5%
same,inhibition,"Thailand/16681/1984, Concentration 99.01 uM, Number of replicates 2.0, Standard deviation 0.0013325147625204256 %",99.6%
same,inhibition,"Thailand/16681/1984, Concentration 99.01 uM, Number of replicates 2.0, Standard deviation 0.024875407165917744 %",99.7%
same,inhibition,"Thailand/16681/1984, Concentration 99.01 uM, Number of replicates 2.0, Standard deviation 0.05930499912707304 %",99.8%
same,inhibition,"Thailand/16681/1984, Concentration 99.01 uM, Number of replicates 2.0, Standard deviation 0.0639876825840274 %",99.6%
same,inhibition,"Thailand/16681/1984, Concentration 99.01 uM, Number of replicates 2.0, Standard deviation 0.06968458780354793 %",99.8%
same,inhibition,"Thailand/16681/1984, Concentration 99.01 uM, Number of replicates 2.0, Standard deviation 0.07464240588758142 %",99.5%
same,inhibition,"Thailand/16681/1984, Concentration 99.01 uM, Number of replicates 2.0, Standard deviation 0.12292583554166162 %",99.6%
same,inhibition,"Thailand/16681/1984, Concentration 99.9 uM, Number of replicates 2.0, Standard deviation 0.4080138623651106 %",98.7%
same,inhibition,"Thailand/16681/1984, Concentration 198.0 uM, Number of replicates 2.0, Standard deviation 0.0010358009490037316 %",99.7%
same,inhibition,"Thailand/16681/1984, Concentration 198.0 uM, Number of replicates 2.0, Standard deviation 0.007655216388730705 %",99.8%
same,inhibition,"Thailand/16681/1984, Concentration 198.0 uM, Number of replicates 2.0, Standard deviation 0.011571838727151066 %",99.8%
same,inhibition,"Thailand/16681/1984, Concentration 198.0 uM, Number of replicates 2.0, Standard deviation 0.02492935513201169 %",99.9%
same,inhibition,"Thailand/16681/1984, Concentration 198.0 uM, Number of replicates 2.0, Standard deviation 0.05517797972088629 %",99.9%
same,inhibition,"Thailand/16681/1984, Concentration 198.0 uM, Number of replicates 2.0, Standard deviation 0.06791509451566656 %",99.8%
same,inhibition,"Thailand/16681/1984, Concentration 198.0 uM, Number of replicates 2.0, Standard deviation 0.07632018763310308 %",99.6%
O=Cc1ccc(N2CCC(C(=O)N3CCN(c4ccnc5cc(Cl)ccc45)CC3)CC2)cc1,inhibition,[1],1.86%
CC(C)CC(=O)N1CCC(NC(=O)C2CCN(c3ccc(C=O)cc3)CC2)CC1,inhibition,[1],14.2%
